In PubChem BioAssay (EPA / NIEHS):
Records with an inconclusive call do not appear. Calls of active or inactive are those of the source. Rule for the calls: active = hit-call score of the fitted dose curve at least 0.9, where 1 is the maximum; inconclusive = response in the unintended direction; inactive = score below 0.9.

Tested on: not listed separately
Test: ArunA_NOG_NeuriteLength: ArunA Biomedical's Neurite Outgrowth (NOG) Assay for Neurite Length (AID 2283757)
Procedure, shortened: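 Differentiated human H9-derived neurons were exposed for 48 h from seeding, then stained with Hoechst and βIII-tubulin. Automated high-content imaging gave total neurite length per valid neuron, counting processes >10 um. Loss of signal was scored versus DMSO.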

Compound | AC50 | outcome
COC(=O)c1ccc(O)cc1 | 18.1 µM (active) | 
O=c1c(O)c(-c2ccc(O)c(O)c2)oc2cc(O)cc(O)c12 | 9.45 µM (active) | 
CCCc1cc(=O)[nH]c(=S)[nH]1 |  | inactive
CCCCC(CC)COC(=O)CC(C(=O)OCC(CC)CCCC)S(=O)(=O)O (centres undefined) |  | inactive

Tested on: not listed separately
Test: ArunA_NOG_NeuritesPerNeuron: ArunA Biomedical's Neurite Outgrowth (NOG) Assay for Neurites Per Neuron (AID 2283758)
Procedure, shortened: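 Differentiated human H9-derived neurons exposed to chemicals for 48 h from seeding, then stained with Hoechst and βIII-tubulin/DyLight 488. Automated imaging counted neurites (processes >10 um) per valid neuron; loss of signal versus DMSO scored.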

Compound | AC50 | outcome
COC(=O)c1ccc(O)cc1 | 17.4 µM (active) | 
O=c1c(O)c(-c2ccc(O)c(O)c2)oc2cc(O)cc(O)c12 | 7.94 µM (active) | 
CCCc1cc(=O)[nH]c(=S)[nH]1 |  | inactive
OC[C@@H](O)[C@@H](O)[C@H](O)[C@H](O)CO |  | inactive
CCCCC(CC)COC(=O)CC(C(=O)OCC(CC)CCCC)S(=O)(=O)O (centres undefined) |  | inactive

Tested on: not listed separately
Test: ArunA_NOG_BranchPointsPerNeurite: ArunA Biomedical's Neurite Outgrowth (NOG) Assay for Branch Points Per Neurite (AID 2283759)
Procedure, shortened: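 Automated image analysis traced neurites (processes >10 um) from valid cell bodies after Hoechst and βIII-tubulin staining. hNN cells from H9 embryonic stem cells, 48 h exposure. Fitted bidirectionally against DMSO.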

Compound | AC50 | outcome
COC(=O)c1ccc(O)cc1 | 14.8 µM (active) | 
O=c1c(O)c(-c2ccc(O)c(O)c2)oc2cc(O)cc(O)c12 | 8.06 µM (active) | 
Oc1ccc2ccccc2c1N=Nc1ccccc1 |  | inactive
CCCc1cc(=O)[nH]c(=S)[nH]1 |  | inactive
OC[C@@H](O)[C@@H](O)[C@H](O)[C@H](O)CO | 9.92 µM (active) | 
CCCCc1ccc2c(n1)[C@@H](c1ccc(OC)cc1C[C@H](C)C(=O)O)[C@H](C(=O)O)[C@H]2c1ccc2c(c1)OCO2 |  | inactive

Target: Luciferin 4-monooxygenase (Photinus pyralis) (UniProt P08659)
Test: CCTE_Simmons_QuantiLum_inhib_2: CCTE's Firefly Luciferase Inhibition Assay, Simmons Lab (AID 2283767);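 for AC50: potency for inhibitors that lower luciferase luminescence relative to DMSO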
Procedure, shortened: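 Luminescence loss relative to DMSO vehicle defines inhibition; detection reagent containing 150 uM D-luciferin and 147 uM dATP (final, pH 7.8) is injected immediately before each read. Enzyme is preincubated with an 8-point titration (5 nM–87.5 uM final) for 30 min at 37C.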

Luciferin 4-monooxygenase (Photinus pyralis), sequence (P08659 whole entry, looked up): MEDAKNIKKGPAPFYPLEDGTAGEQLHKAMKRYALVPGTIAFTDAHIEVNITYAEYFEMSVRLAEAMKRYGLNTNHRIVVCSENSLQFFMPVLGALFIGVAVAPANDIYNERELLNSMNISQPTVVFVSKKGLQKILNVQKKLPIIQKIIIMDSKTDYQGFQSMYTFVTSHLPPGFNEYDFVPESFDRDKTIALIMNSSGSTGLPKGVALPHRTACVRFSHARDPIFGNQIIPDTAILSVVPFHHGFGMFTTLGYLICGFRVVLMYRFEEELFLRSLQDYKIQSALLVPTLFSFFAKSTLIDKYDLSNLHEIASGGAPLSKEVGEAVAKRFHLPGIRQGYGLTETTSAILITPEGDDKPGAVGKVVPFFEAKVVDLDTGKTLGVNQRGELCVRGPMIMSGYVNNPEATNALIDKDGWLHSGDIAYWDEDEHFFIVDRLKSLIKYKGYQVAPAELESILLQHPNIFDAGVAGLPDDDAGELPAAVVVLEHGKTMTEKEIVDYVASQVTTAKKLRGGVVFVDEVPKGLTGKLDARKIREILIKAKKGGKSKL

Compound | AC50 | outcome
Cc1cc(=O)[nH]c(=S)[nH]1 | 53.8 µM (active) | 
CN1CCCC1=O |  | inactive
Cc1oc(-c2ccccc2)nc1CCOc1cccc2c1ccn2CCC(=O)O |  | inactive
CC(C)(C)c1cc(O)c(C(C)(C)C)cc1O |  | inactive
CC=Cc1ccc(O)c(OC)c1 |  | inactive
C=CCc1ccc(O)c(OC)c1 |  | inactive
CCNc1cccc(C)c1 |  | inactive
COc1cc(S(=O)(=O)O)c(C)cc1N=Nc1c(O)ccc2cc(S(=O)(=O)O)ccc12 | 10.7 µM (active) | 
Nc1ccc(S(=O)(=O)c2ccc(N)cc2)cc1 |  | inactive
CNC(=O)[C@H]1O[C@@H](n2cnc3c(NCc4cc(Cl)ccc4OCc4cc(C)no4)ncnc32)[C@H](O)[C@@H]1N |  | inactive
CCOc1ccc2c(c1)C(C)=CC(C)(C)N2 |  | inactive
CC1=C(/C=C/C(C)=C/C=C/C(C)=C/CO)C(C)(C)CCC1 |  | inactive
O=c1c(O)c(-c2ccc(O)c(O)c2)oc2cc(O)cc(O)c12 | 53.8 µM (active) | 
Oc1ccc2ccccc2c1N=Nc1ccccc1 | 12.6 µM (active) | 
CCCc1cc(=O)[nH]c(=S)[nH]1 |  | inactive
COc1ccc(C)cc1N |  | inactive
Cc1c(C(=O)O)c(O)cc2c1C(=O)c1c(O)c([C@@H]3O[C@H](CO)[C@@H](O)[C@H](O)[C@H]3O)c(O)c(O)c1C2=O | 18.5 µM (active) | 
Cc1ccc(C)c(O)c1C |  | inactive
C[C@]12C=CC(=O)C=C1CC[C@@H]1[C@@H]2C(=O)C[C@@]2(C)[C@H]1CC[C@]2(O)C(=O)CO |  | inactive
Nc1ccccc1N | 24.8 µM (active) | 
CCCCC(CC)COC(=O)CC(C(=O)OCC(CC)CCCC)S(=O)(=O)O (centres undefined) | 13.1 µM (active) | 
Nc1nc(N)c2nc(CNc3ccc(C(=O)N[C@@H](CCC(=O)O)C(=O)O)cc3)cnc2n1 |  | inactive
CN[C@H]1CC[C@@H](c2ccc(Cl)c(Cl)c2)c2ccc(S(N)(=O)=O)cc21 | 10.7 µM (active) | 
Cc1ccc(N(C)C)cc1 |  | inactive
